{
  "source": "PubChem BioAssay (EPA / NIEHS)",
  "key": {"[1]": {"experiment": "TOX21_p53_BLA_p2_viability: Viability Assessment in the Tox21 HCT-116 p53 Agonism Beta-lactamase Assay, Phase 2 (AID 2283591);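 further: actives lower the ATP signal meaning cytotoxicity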", "in_short": "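Cytotoxicity readout: CellTiter-Glo ATP luminescence, 30 min at room temperature, after the beta-lactamase read. Cells were HCT116 exposed 16 h at 37C to compounds pin-transferred at 217-fold dilution from DMSO stocks.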"}, "[2]": {"target": "Cellular tumor antigen p53 (Homo sapiens) (UniProt P04637)", "sequence (P04637 whole entry, looked up)": "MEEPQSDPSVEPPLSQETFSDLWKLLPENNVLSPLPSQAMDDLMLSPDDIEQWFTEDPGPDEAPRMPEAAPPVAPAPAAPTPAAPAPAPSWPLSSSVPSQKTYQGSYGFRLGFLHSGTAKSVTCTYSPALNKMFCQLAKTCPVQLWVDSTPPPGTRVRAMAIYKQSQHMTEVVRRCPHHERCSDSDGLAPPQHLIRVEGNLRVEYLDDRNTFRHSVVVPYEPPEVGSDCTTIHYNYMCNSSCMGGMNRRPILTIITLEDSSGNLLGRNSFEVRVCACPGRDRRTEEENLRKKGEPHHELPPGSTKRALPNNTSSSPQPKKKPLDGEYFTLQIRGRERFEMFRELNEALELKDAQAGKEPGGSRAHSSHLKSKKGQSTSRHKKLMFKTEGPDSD", "experiment": "TOX21_p53_BLA_p2_ratio: Tox21 HCT-116 p53 Agonism Beta-lactamase Assay, Ratio, Phase 2 (AID 2283592)", "in_short": "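Read-out is the blue/green (460/530 nm, 405 nm excitation) ratio after 2 h CCF4-AM loading, fitted as gain versus DMSO. Compounds, pinned at 217-fold dilution from DMSO stocks, stayed 16 h on HCT-116 beta-lactamase reporter cells seeded 5 h earlier.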"}, "[3]": {"experiment": "TOX21_p53_BLA_p3_viability: Viability Assessment in the Tox21 HCT-116 p53 Agonism Beta-lactamase Assay, Phase 3 (AID 2283593)", "in_short": "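Cellular ATP was quantified by CellTiter-Glo luminescence, read after 30 min at room temperature. Beforehand, HCT116 cells (4000/well) received compound 5 h post-seeding, 217-fold diluted from DMSO, then incubated 16 h at 37C.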"}, "[4]": {"target": "Cellular tumor antigen p53 (Homo sapiens) (UniProt P04637)", "experiment": "TOX21_p53_BLA_p3_ratio: Tox21 HCT-116 p53 Agonism Beta-lactamase Assay, Ratio, Phase 3 (AID 2283596)", "in_short": "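Cells were seeded at 4000/well, rested 5 h at 37C, then dosed with DMSO compound solutions (217-fold dilution) for 16 h. CCF4-AM substrate was loaded for 2 h at room temperature, and the 460/530 nm emission ratio was fitted for gain of signal versus DMSO.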"}, "[5]": {"target": "Cellular tumor antigen p53 (Homo sapiens) (UniProt P04637)", "experiment": "TOX21_p53_BLA_p5_ratio: Tox21 HCT-116 p53 Agonism Beta-lactamase Assay, Ratio, Phase 5 (AID 2283599)", "in_short": "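Beta-lactamase reporter ratio (blue 460 nm over green 530 nm, 405 nm excitation) after 2 h CCF4-AM loading, in HCT-116 cells exposed 16 h at 37 C to compounds pinned at 217-fold dilution. Increases relative to DMSO baseline scored.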"}, "[6]": {"experiment": "TOX21_p53_BLA_p5_viability: Viability Assessment in the Tox21 HCT-116 p53 Agonism Beta-lactamase Assay, Phase 5 (AID 2283600)", "in_short": "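Viability came from CellTiter-Glo ATP luminescence, read after 30 min at room temperature. Before this, HCT-116 p53-bla cells (4000/well) had 16 hours of compound exposure at 37C, with DMSO stocks diluted 217-fold on transfer.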"}, "[7]": {"target": "Cellular tumor antigen p53 (Homo sapiens) (UniProt P04637)", "experiment": "TOX21_p53_BLA_p4_ratio: Tox21 HCT-116 p53 Agonism Beta-lactamase Assay, Ratio, Phase 4 (AID 2283601)", "in_short": "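Signal is the blue/green (460nm/530nm) ratio of cleaved versus uncleaved CCF4-AM substrate, read after 2 h substrate loading. Cells were HCT116 carrying the p53-responsive beta-lactamase reporter, dosed 16 h at 37C, 5% CO2; CellTiter-Glo measured in parallel.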"}},
  "note": "Several values for one entry are separate records, joined by “and”; a condition that tells them apart may be missing. Equal values may be shown once. Records with an inconclusive call do not appear. A structure can be active in one record and inactive in another. Activity calls are given as the source filed them. How the source made its calls: active means hit-call score of the fitted dose curve at least 0.9, where 1 is the maximum; inconclusive means response in the unintended direction; inactive means score below 0.9.",
  "data": [
    {"smiles": "C[N+](C)(C)CC(O)CC(=O)[O-]", "note": "(stereo not drawn)", "values": [
      {"measurement": "outcome", "setting": "[1]", "result": "inactive"},
      {"measurement": "outcome", "setting": "[2]", "result": "inactive"},
      {"measurement": "outcome", "setting": "[3]", "result": "inactive"},
      {"measurement": "outcome", "setting": "[4]", "result": "inactive"},
      {"measurement": "outcome", "setting": "[5]", "result": "inactive"},
      {"measurement": "outcome", "setting": "[6]", "result": "inactive"},
      {"measurement": "outcome", "setting": "[7]", "result": "inactive"}
    ]},
    {"smiles": "O=C(c1ccc(O)cc1)c1ccc(Cl)cc1", "values": [
      {"measurement": "outcome", "setting": "[1]", "result": "inactive"},
      {"measurement": "AC50", "setting": "[2]", "result": "70.5 µM (active)"},
      {"measurement": "outcome", "setting": "[3]", "result": "inactive"},
      {"measurement": "AC50", "setting": "[4]", "result": "80 µM (active)"},
      {"measurement": "AC50", "setting": "[5]", "result": "74.9 µM (active)"},
      {"measurement": "outcome", "setting": "[6]", "result": "inactive"},
      {"measurement": "AC50", "setting": "[7]", "result": "86.9 µM (active)"}
    ]},
    {"smiles": "C=C(CC)C(=O)c1ccc(OCC(=O)O)c(Cl)c1Cl", "values": [
      {"measurement": "outcome", "setting": "[1]", "result": "inactive"},
      {"measurement": "AC50", "setting": "[2]", "result": "13.8 µM (active) and 6.46 µM (active)"},
      {"measurement": "outcome", "setting": "[3]", "result": "inactive"},
      {"measurement": "AC50", "setting": "[4]", "result": "50.8 µM (active) and 38.9 µM (active)"},
      {"measurement": "AC50", "setting": "[5]", "result": "24.7 µM (active)"},
      {"measurement": "outcome", "setting": "[5]", "result": "inactive"},
      {"measurement": "outcome", "setting": "[6]", "result": "inactive"},
      {"measurement": "AC50", "setting": "[7]", "result": "25.2 µM (active)"},
      {"measurement": "outcome", "setting": "[7]", "result": "inactive"}
    ]},
    {"smiles": "CN(C)CCOCCN(C)CCO", "values": [
      {"measurement": "outcome", "setting": "[1]", "result": "inactive"},
      {"measurement": "outcome", "setting": "[2]", "result": "inactive"},
      {"measurement": "outcome", "setting": "[3]", "result": "inactive"},
      {"measurement": "outcome", "setting": "[4]", "result": "inactive"},
      {"measurement": "outcome", "setting": "[5]", "result": "inactive"}
    ]}
  ]
}
